Test results taken from PubChem BioAssay AID1159580 (chemical genetic matrix, 2015).
Out of some 5,500 compounds screened, about 2,000 (36%) were called active. Not shown: some 18% with an inconclusive outcome. Rule as the data show it: active = normalized growth mostly below about 0.91 (no sharp cut-off); inconclusive = no clear call, values can overlap the other calls; inactive = mostly above about 0.92. The list shows a part of the results.

Assay: chemical genetic growth profiling, strain panel (AID 1159580);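 also: tested at 20 µM; growth read once vehicle control cultures reached saturation at 30 °C; 1 = growth at the plate median or of vehicle wells; lower values mean less growth of the strain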
Conditions: S. cerevisiae deletion strains, growth OD

Measured: normalized growth

Nc1ccc2c3c(cccc13)C(=O)NC2=O
inactive: locus YAL040C, strain CLN3, stronger effect = lower value 0.997 | locus YCL061C, strain MRC1 (second series), stronger effect = lower value 1 | locus YER002W, strain NOP16, stronger effect = lower value 0.998 | locus YGR078C, strain PAC10, stronger effect = lower value 0.981 | locus YMR307W, strain GAS1, stronger effect = lower value 0.995 | locus YNL128W, strain TEP1, stronger effect = lower value 0.988 | locus YNL175C, strain NOP13, stronger effect = lower value 0.999 | locus YNL197C, strain WHI3, stronger effect = lower value 1.01 | locus YNL224C, strain SQS1, stronger effect = lower value 0.985 | locus YOR083W, strain WHI5 (second series), stronger effect = lower value 0.965 | locus YPL055C, strain LGE1, stronger effect = lower value 1.01

COC1=C(OC)C(=O)C(CCCCCCCCCCO)=C(C)C1=O
inactive: locus YHR030C, strain SLT2, stronger effect = lower value 0.964 | locus YHR079C, strain IRE1, stronger effect = lower value 0.937 | locus YJL095W, strain BCK1, stronger effect = lower value 0.982 | locus YJR066W, strain TOR1, stronger effect = lower value 0.934 | locus YLR113W, strain HOG1, stronger effect = lower value 0.922 | locus YNL183C, strain NPR1, stronger effect = lower value 0.92 | locus YOR231W, strain MKK1, stronger effect = lower value 0.972 | locus YPL256C, strain CLN2, stronger effect = lower value 0.964
